Hit rate of the full screen: of about 52,000 sequences, about 210 (0.4%) were called active.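 The calls were made as follows: active = gene whose silencing raises cell survival under the drug, median off-target-corrected z-score across its silencing RNAs 2 or more; inactive = the rest.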 This excerpt belongs to a sample that is enriched for actives.

Our source for the z-score values is PubChem BioAssay AID1347423 (Functional Genomics Laboratory (NCATS/FGL), 2020).

This experiment in a line: Resistance to Poly (ADP-Ribose) Polymerase inhibitor: Gene Identification via Genome-wide siRNA Screen. The conditions noted are these: mouse BRCA2 R2336H ES cells, olaparib, CellTiter-Glo viability; active compounds read high. An outline of the steps: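 Mouse BRCA2 R2336H ES cells were reverse-transfected with siRNA (20 nM final), treated at 48 h with 500 nM olaparib, and read by CellTiter-Glo after 72 h. Scores: MAD-based z per siRNA, median per gene, seed off-target correction.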
A general note: ATP-based viability assays read luminescence as a measure of living cells.
As to GGGAAAAUGCUUUGUUGGATT against Rqcd1, the z-score was 1.97 (active).
For GGAGCUAAGACAGUUUGGATT against BC022133, the z-score was -1.16 (inactive).
As for CCUUAUCCAAGAGUAGGGCTT against AY534250, the z-score is 1.03 (inactive).
For GCUAAAAUUGGAUCAAGGATT against Ccbp2 the value was 2.14 (inactive).
Consider “CGUGGGAUUUAAUGAUCAATT against Nid2”, for which the z-score was 0.787 (inactive).
In the case of “GCCUAGACCAGAGAAAGGUTT against AW555464”, the z-score is 0.139 (inactive).
For CGUCUCUGCUGAGAACAUGTT against Kcnk15, the z-score was 2.15 (active).
For GGCUUAUGUCCCAAAGCUATT against Nexn, the z-score is 1.35 (inactive).
On to “GGUACUGGAGAAAGUCAAGTT against Pik4cb”, for which the z-score is 0.097 (inactive).
GCACUUGGGUAAAAAACUCTT against Bcorl1: the z-score was 0.555 (inactive).
The figure for CCCACCUAGGUUCAUCCCATT against Fath is 2.93 (active); for GGUUACCUGAGGUCAGUAGTT against Ifi1 it is -2.31 (inactive).
“GGGAUACCAUGGGAAUAGUTT against Vps52”: the z-score is 0.468 (inactive).
For CCCAGGACUCAUGAUUACATT against Tas2r134, the z-score is -1 (inactive).
For GGACAUAAGUGACAGACAUTT against Chrnb2 the value was -1.32 (active).
Regarding GCCGACUGGUUAAAUACAUTT against Nme3, the z-score is -0.45 (inactive).
For GGAUCACUACCAUGAAAACTT against Bace1, the z-score is -0.551 (inactive).
In the case of GGUUUUGGCUCGAAGGAAATT against Tead2, the z-score was -1 (inactive).
For GGAGACUCAGGAAAAAAUUTT against Olfr1424 the value was 0.238 (inactive).
CCAAGUUCACAAUUGUUCUTT against Gm457: the z-score is -0.19 (inactive).
The figure for GGUCAAAAGAAACAGGUGUTT against 2310047I15Rik is 0.438 (inactive); for GGAGGAGAGGUACAAACGGTT against Cxxc1 it is -1.2 (inactive).
For GGUCAAUUAUGAAGAGUUUTT against Calm3 the value was 1.59 (inactive); for GGAACAGGACUUUUGAUAATT against 2700050F09Rik, 1.03 (active); for “GCUCUUCUCGCAUUCCUAUTT against Gpc2”, -0.68 (inactive).
GGAGGAAAGAAUGUGUAAATT against Birc3: the z-score was -0.544 (inactive).
For “GGUUUUCUUAAAAUAGGAGTT against Tat”, the z-score was 3.69 (active).
On to GGCACAAAGGCAGUUAUUCTT against 1110049G11Rik, for which the z-score is 0.847 (inactive).
Take GGAAUUUUCUAUAGUCCGGTT against Flrt2: the z-score is 0.268 (inactive).
Regarding GGCGAAGGUGUAGAAUCUCTT against A830094I09Rik, the z-score is 2.23 (active).
Take CCAUGGAGAAUCAUGACAGTT against Slfn1: the z-score was 0.281 (inactive).
For CCCUUGAAGAUCACUUAGCTT against Apln, the z-score was 0.228 (inactive).
The figure for “GGUUCACCUGUCAAGUGGATT against Hfe” is 0.781 (inactive); for GGUGGCAUGUCAUUGCUUCTT against Igf2 it is 1.16 (inactive).
As for GGACCAGAAAAUUCACUUUTT against Gdap2, the z-score was -1.39 (inactive).
“GGCUGAGAUCUGAAAUUGATT against Krt2-5”: the z-score is 0.59 (inactive).
As for “GGUGAUAACUCCCUAGUAGTT against Rai12”, the z-score is -1.43 (inactive).
Take GGCAAACAAAUGGUUUGUUTT against D430030K24Rik: the z-score was 2.76 (active).
As to “GGAGUGUUUGAGAAAUACCTT against BC027342”, the z-score was -0.283 (inactive).
With GGGCUAAAGUUGAUAAUAATT against Psmc3, the z-score is -3.32 (inactive).
As for GGAGCAAAUCCAGAGCAACTT against Actr8, the z-score was 2.88 (active).
Consider GGGAGCUCUAAAAAAAGUGTT against Olfr390, for which the z-score is 0.0742 (inactive).
For “CGCGGGAUGAAGGAUAUAATT against LOC432589” the value was -2.23 (inactive); for GCCCGACAGGAGAUAUUUATT against B230340J04Rik, -1.19 (inactive); for GCAGGUUAAGUAGCUGACATT against Dnclic2, -1.28 (inactive).
For GCCCAUAACAAAACAUCUATT against Mcpt5, the z-score was 1.1 (inactive).
On to GGGUUUAAUCAUGAUAGAATT against E130014J05Rik, for which the z-score was 3.95 (active).
On to “GCAAGUUAUCCAGCACUCATT against Ylpm1”, for which the z-score was -1.57 (inactive).
Consider GGAAAGUGUCACCAAGUUCTT against B230359F08Rik, for which the z-score is -0.0496 (inactive).
Regarding CCAUCUACGUGGGACACAATT against Atp11a, the z-score was -1.41 (inactive).
For GCAUUCAAGCAACCACGAATT against Ptdss1, the z-score is -0.153 (inactive).
Turning to UUCUGUGCAUCCUGUCCUATT against Kcnk15, the z-score is -0.484 (active).
The figure for CUCUCGAACAAUCAACCACTT against Olfr315 is -0.314 (inactive).
For GGGAUGUAUUAGUGAAAGGTT against Dm15, the z-score was -0.213 (inactive).
For CCCACUCCAAACAUCUAAATT against Gadd45b, the z-score was 0.111 (inactive).
On to GGGACUUCUUGUGAAUGGATT against Mobp, for which the z-score is -0.971 (inactive).
For GGAAGCUGGUUCCUGUUUUTT against Bid3, the z-score was 2.66 (active).
On to GGUGUCUUAAAGCUGAAAUTT against E2f5, for which the z-score is 2.8 (inactive).
For the sequence GGGUCCAUUGUCAAUGUCUTT against Cbr2, the z-score is -0.721 (inactive).
As to GGACAAGUUGUUGGACUACTT against Smarca3, the z-score is 1.04 (active).
Regarding GGAUUGAGCUACAAGAAUATT against E330016A19Rik, the z-score was -0.0566 (inactive).
With GCAGUCUGGUUCUCUCAAATT against Cryl1, the z-score was 2.21 (inactive).
For the sequence AUGUGAUAGUGCCCAGCCUTT against Olfr884, the z-score is 1.48 (inactive).
In the case of “CCCUGAACGAAUAAUCGGCTT against Cbx3”, the z-score is -0.637 (inactive).
As for “GGCACCUAAAUUCUUGAAUTT against Hspb6”, the z-score is -0.361 (inactive).
With CAAAUUAUGAGUGAGAACCTT against Olfr340, the z-score is -1.17 (inactive).
For GGUCUUAGAAGAUUUUUCUTT against Adam21 the value was 2.43 (active); for GGUAGCUAUCAAGGUCAUCTT against Hunk, -0.704 (inactive).
